What all share (assay): DAPPL (digital affinity profiling via proximity ligation, sequencing); 10 mM Tris-HCl pH 7.5, 50 mM NaCl, 1 mM DTT, 4% glycerol, room temperature, 30 min; GST-TFs on glutathione beads, 16-mer random dsDNA library, 0.1% formaldehyde crosslink after washing; high values mean tight binding
For assay [1], the target named is T1, FLI1 (Homo sapiens, UniProt Q01543 1-452).
T1 sequence: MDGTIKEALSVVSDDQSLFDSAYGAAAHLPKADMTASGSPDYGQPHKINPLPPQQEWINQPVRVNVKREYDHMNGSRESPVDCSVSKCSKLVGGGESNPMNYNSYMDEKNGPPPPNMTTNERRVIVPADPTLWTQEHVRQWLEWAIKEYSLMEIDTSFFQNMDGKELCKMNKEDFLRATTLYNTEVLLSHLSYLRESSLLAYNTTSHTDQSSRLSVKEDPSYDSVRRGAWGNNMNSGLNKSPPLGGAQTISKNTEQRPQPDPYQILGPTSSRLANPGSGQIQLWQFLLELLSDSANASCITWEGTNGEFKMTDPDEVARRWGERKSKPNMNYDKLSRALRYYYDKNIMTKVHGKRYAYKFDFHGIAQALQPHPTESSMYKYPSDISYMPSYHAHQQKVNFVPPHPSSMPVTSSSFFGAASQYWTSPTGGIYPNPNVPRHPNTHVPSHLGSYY
As to conditions: protein: recombinant; tags: N-terminal GST; dsDNA, one strand shown. In a few lines:
(§1)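 Each value of binding signal is a hexamer's read frequency for a factor divided by the same hexamer's frequency in the tag-only sample. Barcoded, bead-captured GST fusions of human transcription factors made in yeast were pooled with that sample and incubated with 200 nmole of a random double-stranded 16-mer DNA library in Tris/NaCl/DTT/glycerol buffer at room temperature for 30 min. Washing, 0.1% formaldehyde crosslinking, proximity ligation, PCR and Illumina NextSeq500 sequencing followed.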

The target of assay [2] is T2, ELK1 (Homo sapiens, UniProt P19419 1-428).
T2 sequence: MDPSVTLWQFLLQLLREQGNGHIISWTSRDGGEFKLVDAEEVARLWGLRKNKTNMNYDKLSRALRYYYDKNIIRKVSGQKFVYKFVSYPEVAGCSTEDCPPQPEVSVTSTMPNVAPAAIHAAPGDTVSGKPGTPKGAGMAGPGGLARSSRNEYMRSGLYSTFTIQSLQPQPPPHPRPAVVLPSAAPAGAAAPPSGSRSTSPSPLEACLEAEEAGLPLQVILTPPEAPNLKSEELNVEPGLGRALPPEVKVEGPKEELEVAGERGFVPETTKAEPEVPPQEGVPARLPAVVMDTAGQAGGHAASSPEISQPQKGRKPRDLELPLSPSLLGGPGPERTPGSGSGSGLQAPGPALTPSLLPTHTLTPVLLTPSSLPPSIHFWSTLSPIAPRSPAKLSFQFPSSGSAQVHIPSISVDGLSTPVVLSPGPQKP
The following applies: protein: recombinant; tags: N-terminal GST; dsDNA, one strand shown. In a few lines: as §1

Assay [3] deals with T3, GABPA (Homo sapiens, UniProt Q06546 1-454).
T3 sequence: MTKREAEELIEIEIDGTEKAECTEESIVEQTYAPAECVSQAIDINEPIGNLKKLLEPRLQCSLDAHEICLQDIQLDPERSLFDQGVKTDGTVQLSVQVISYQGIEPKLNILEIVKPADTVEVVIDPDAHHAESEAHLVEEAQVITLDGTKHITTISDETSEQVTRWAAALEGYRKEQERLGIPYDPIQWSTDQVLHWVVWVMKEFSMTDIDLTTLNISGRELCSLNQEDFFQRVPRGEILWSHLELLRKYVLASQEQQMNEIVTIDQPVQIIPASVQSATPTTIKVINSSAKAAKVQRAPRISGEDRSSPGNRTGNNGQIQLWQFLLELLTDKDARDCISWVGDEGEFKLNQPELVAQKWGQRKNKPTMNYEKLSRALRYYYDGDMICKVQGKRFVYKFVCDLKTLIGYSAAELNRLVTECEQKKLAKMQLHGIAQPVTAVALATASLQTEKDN
The following applies: protein: recombinant; tags: N-terminal GST; dsDNA, one strand shown. In a few lines: as §1

Assay [4] addresses T4, ERG (Homo sapiens, UniProt P11308 1-479).
T4 sequence: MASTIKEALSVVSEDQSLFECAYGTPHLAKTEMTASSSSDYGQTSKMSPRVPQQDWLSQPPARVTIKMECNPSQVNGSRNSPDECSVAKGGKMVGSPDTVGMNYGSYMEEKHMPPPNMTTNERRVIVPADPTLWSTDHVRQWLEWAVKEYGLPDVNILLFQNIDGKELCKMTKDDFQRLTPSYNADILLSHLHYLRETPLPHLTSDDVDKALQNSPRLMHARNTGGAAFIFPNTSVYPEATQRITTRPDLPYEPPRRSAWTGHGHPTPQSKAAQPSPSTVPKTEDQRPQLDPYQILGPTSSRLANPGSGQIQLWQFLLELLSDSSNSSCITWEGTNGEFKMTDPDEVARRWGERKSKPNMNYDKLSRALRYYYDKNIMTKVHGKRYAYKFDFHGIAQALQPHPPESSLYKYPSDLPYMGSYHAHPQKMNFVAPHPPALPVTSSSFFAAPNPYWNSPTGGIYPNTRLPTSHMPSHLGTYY
As to conditions: protein: recombinant; tags: N-terminal GST; dsDNA, one strand shown. In a few lines:
as §1

Assay [5] concerns the target ELF1 (Homo sapiens, UniProt P32519 1-619). The following applies: protein: recombinant; tags: N-terminal GST; dsDNA, one strand shown. An outline of the steps: as §1
Assay [6] concerns the target T5, EHF (Homo sapiens, UniProt Q9NZC4 1-300).
T5 sequence: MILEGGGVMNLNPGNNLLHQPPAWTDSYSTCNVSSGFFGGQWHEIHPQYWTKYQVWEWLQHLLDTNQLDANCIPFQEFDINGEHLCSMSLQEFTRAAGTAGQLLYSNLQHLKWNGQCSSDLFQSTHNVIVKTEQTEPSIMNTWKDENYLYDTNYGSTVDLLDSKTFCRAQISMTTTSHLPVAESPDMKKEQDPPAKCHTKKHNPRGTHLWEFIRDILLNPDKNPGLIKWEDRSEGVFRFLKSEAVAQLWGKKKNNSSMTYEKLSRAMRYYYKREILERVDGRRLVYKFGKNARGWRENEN
As to conditions: protein: recombinant; tags: N-terminal GST; dsDNA, one strand shown. In a few lines: as §1

The target of assay [7] is SPI1 (Homo sapiens, UniProt P17947 1-270). The following applies: protein: recombinant; tags: N-terminal GST; dsDNA, one strand shown. In a few lines: as §1
The target of assay [8] is SPIB (Homo sapiens, UniProt Q01892 1-262). As to conditions: protein: recombinant; tags: N-terminal GST; dsDNA, one strand shown. In a few lines:
as §1

The target of assay [9] is T6, ELK3 (Homo sapiens, UniProt P41970 1-407).
T6 sequence: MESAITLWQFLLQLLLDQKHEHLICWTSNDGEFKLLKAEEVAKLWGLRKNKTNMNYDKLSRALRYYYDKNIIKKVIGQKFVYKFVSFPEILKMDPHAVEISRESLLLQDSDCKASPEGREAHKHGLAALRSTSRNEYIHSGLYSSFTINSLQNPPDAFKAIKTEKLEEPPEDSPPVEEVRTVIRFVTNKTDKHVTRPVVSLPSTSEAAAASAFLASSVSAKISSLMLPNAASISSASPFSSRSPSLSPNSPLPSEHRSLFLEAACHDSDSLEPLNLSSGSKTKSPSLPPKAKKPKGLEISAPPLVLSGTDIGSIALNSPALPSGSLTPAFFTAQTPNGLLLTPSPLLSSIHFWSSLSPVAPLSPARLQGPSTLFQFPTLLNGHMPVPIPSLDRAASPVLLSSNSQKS
As to conditions: protein: recombinant; tags: N-terminal GST; dsDNA, one strand shown. An outline of the steps: as §1

The target in assay [10] is T7, FEV (Homo sapiens, UniProt Q99581 1-238).
T7 sequence: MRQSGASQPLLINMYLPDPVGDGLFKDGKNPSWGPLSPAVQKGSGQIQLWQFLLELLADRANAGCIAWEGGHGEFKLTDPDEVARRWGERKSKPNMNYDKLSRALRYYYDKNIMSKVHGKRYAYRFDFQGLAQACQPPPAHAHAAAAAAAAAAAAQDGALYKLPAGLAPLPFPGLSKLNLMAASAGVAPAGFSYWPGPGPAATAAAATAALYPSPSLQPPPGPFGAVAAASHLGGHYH
The following applies: protein: recombinant; tags: N-terminal GST; dsDNA, one strand shown. In a few lines: as §1

Assay [11] has as its target ETV5 (Homo sapiens, UniProt P41161 1-510). The following applies: protein: recombinant; tags: N-terminal GST; dsDNA, one strand shown. An outline of the steps: as §1
Assay [12] addresses HSF1 (Homo sapiens, UniProt Q00613 1-529). As to conditions: protein: recombinant; tags: N-terminal GST; chain copies: 3; dsDNA, one strand shown. In a few lines:
as §1

Assay [13] concerns the target ELF4 (Homo sapiens, UniProt Q99607 1-663). As to conditions: protein: recombinant; tags: N-terminal GST; dsDNA, one strand shown. An outline of the steps:
as §1

The target of assay [14] is T8, ELK4 (Homo sapiens, UniProt P28324-2 1-405).
T8 sequence: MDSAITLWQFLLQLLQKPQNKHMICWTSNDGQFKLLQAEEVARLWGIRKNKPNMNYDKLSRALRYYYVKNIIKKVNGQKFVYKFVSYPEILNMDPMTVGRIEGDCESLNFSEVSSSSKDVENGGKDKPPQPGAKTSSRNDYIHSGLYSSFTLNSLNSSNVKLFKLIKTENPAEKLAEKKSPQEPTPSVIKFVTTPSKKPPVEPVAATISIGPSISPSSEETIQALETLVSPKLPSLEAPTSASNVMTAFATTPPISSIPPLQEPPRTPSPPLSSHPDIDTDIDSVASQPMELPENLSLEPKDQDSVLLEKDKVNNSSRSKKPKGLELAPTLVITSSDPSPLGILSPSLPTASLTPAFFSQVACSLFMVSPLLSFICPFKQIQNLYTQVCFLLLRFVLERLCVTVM
The following applies: protein: recombinant; tags: N-terminal GST; dsDNA, one strand shown. An outline of the steps:
as §1

The target in assay [15] is T9, ETV2 (Homo sapiens, UniProt O00321 1-342).
T9 sequence: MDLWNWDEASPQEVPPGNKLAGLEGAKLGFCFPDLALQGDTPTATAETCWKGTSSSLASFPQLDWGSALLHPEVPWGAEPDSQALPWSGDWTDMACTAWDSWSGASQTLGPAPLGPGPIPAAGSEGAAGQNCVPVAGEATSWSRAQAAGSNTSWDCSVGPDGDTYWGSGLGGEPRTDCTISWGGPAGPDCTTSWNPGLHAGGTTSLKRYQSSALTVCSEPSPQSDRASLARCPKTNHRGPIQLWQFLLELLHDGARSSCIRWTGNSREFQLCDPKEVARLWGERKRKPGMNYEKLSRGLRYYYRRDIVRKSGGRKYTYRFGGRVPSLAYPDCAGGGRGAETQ
The following applies: protein: recombinant; tags: N-terminal GST; dsDNA, one strand shown. In a few lines:
as §1

Assay [16] concerns the target T10, ELF3 (Homo sapiens, UniProt P78545 1-371).
T10 sequence: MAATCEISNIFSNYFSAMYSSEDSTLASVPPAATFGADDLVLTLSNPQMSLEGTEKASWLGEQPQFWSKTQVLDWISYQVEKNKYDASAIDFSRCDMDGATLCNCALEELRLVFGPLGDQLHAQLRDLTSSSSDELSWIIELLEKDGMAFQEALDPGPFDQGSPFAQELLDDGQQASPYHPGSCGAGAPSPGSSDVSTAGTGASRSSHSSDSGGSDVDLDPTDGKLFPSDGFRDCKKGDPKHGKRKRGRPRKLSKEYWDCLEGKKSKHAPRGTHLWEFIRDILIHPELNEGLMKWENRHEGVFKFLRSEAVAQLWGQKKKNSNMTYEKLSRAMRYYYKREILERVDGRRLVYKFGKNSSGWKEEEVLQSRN
As to conditions: protein: recombinant; tags: N-terminal GST; dsDNA, one strand shown. In a few lines:
as §1

Assay [17] concerns the target ETV1 (Homo sapiens, UniProt P50549 1-477). As to conditions: protein: recombinant; tags: N-terminal GST; dsDNA, one strand shown. An outline of the steps: as §1

Sequence of SPIB (Q01892 whole entry): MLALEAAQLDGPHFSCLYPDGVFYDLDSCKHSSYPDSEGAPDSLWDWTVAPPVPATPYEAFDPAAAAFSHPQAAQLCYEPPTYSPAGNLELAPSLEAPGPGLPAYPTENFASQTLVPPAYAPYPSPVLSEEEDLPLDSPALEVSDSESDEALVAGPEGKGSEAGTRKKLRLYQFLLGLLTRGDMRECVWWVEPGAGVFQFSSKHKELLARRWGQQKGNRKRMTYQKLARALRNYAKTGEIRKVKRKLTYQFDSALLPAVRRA
Sequence of ETV1 (P50549 whole entry): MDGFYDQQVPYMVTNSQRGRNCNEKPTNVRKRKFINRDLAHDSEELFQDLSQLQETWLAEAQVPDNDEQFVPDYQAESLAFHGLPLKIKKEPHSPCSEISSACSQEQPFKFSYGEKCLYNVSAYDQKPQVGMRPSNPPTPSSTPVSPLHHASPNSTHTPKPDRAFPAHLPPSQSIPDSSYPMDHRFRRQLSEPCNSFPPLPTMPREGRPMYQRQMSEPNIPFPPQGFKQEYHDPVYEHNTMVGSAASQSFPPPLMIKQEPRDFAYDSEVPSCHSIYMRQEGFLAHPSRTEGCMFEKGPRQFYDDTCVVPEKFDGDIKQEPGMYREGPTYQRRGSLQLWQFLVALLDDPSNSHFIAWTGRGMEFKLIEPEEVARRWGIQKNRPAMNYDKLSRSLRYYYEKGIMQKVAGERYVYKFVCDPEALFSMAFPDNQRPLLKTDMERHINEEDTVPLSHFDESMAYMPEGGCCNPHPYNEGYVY
Sequence of HSF1 (Q00613 whole entry): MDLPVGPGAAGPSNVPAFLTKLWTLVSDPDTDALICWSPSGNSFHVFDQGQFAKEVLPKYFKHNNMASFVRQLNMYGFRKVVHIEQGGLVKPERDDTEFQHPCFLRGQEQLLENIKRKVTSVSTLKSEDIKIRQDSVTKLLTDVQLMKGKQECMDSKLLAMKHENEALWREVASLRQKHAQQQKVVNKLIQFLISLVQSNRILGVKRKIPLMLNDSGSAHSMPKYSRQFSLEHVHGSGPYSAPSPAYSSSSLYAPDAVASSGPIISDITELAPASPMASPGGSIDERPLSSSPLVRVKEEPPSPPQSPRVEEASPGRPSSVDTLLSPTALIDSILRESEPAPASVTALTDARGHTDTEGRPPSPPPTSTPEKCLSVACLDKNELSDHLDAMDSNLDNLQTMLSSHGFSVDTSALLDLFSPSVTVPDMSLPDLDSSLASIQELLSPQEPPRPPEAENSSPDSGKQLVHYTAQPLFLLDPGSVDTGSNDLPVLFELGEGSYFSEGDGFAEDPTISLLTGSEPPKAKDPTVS
Sequence of ELF4 (Q99607 whole entry): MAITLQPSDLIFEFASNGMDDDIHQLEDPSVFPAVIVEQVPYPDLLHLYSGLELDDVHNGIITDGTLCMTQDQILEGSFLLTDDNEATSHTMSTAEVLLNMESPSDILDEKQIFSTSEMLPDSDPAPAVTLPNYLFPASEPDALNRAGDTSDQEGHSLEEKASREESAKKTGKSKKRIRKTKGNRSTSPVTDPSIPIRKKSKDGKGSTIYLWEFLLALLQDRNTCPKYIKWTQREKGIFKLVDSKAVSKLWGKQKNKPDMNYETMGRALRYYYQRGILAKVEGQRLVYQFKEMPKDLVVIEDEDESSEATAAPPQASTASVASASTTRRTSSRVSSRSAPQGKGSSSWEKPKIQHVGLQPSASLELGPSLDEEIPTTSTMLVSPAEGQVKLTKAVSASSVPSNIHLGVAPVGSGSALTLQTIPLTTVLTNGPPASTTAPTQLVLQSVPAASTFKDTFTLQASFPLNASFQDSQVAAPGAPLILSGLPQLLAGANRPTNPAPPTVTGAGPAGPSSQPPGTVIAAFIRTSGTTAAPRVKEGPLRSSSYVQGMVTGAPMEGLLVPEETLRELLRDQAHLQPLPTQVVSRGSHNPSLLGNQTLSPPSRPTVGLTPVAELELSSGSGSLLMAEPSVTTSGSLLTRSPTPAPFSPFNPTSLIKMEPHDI
Sequence of ETV5 (P41161 whole entry): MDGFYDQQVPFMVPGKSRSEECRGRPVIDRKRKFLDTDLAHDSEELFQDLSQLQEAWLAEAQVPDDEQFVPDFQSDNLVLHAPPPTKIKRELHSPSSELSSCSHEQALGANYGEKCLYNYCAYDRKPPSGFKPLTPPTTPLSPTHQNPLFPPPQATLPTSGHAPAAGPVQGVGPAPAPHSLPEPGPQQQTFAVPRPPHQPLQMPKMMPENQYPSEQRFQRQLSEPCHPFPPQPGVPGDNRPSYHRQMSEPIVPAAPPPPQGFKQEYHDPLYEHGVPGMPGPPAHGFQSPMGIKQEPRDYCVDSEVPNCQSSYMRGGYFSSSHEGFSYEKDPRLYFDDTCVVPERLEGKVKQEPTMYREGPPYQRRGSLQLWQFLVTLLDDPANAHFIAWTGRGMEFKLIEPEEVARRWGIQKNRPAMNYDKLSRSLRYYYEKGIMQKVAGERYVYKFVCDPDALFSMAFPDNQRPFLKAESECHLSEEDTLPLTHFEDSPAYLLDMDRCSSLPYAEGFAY
Sequence of ELF1 (P32519 whole entry): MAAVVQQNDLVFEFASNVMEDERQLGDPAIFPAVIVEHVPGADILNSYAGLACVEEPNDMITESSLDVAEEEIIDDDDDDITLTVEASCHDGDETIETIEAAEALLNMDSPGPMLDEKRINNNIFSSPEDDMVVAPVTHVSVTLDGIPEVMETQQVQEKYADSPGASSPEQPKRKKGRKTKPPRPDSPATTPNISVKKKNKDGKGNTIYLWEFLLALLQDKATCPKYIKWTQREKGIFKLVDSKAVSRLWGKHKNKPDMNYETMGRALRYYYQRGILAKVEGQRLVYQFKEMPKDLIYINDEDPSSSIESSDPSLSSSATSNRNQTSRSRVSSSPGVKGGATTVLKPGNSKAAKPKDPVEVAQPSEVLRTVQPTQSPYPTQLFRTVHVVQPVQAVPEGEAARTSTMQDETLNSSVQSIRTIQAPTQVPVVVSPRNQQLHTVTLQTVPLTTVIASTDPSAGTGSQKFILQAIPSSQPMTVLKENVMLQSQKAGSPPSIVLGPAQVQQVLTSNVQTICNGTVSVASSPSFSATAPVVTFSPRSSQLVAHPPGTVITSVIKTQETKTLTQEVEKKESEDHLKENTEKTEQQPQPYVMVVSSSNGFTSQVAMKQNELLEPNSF

Consider CTGGCC, for which the binding signal in assay [1] was 1.22 fold enrichment (6-mer frequency, TF over GST control); in [2] it was 1.13 fold enrichment (6-mer frequency, TF over GST control); in assay [3], 1.19 fold enrichment (6-mer frequency, TF over GST control); in [4], 1.29 fold enrichment (6-mer frequency, TF over GST control); in [5] it was 1.23 fold enrichment (6-mer frequency, TF over GST control); in assay [6], 1.13 fold enrichment (6-mer frequency, TF over GST control). Further, the binding signal is 1.28 fold enrichment (6-mer frequency, TF over GST control) in assay [7]; 1.18 fold enrichment (6-mer frequency, TF over GST control) in assay [8]; 1.06 fold enrichment (6-mer frequency, TF over GST control) in [9]; 1.13 fold enrichment (6-mer frequency, TF over GST control) in [10]; 1.19 fold enrichment (6-mer frequency, TF over GST control) in assay [11]; 1.01 fold enrichment (6-mer frequency, TF over GST control) in assay [12]. The binding signal in assay [13] is 1.2 fold enrichment (6-mer frequency, TF over GST control); in assay [14] it was 1.35 fold enrichment (6-mer frequency, TF over GST control); in assay [15], 1.04 fold enrichment (6-mer frequency, TF over GST control); in [16] it was 1 fold enrichment (6-mer frequency, TF over GST control); in [17], 1.15 fold enrichment (6-mer frequency, TF over GST control).

For the origin of these results see PMC7862700, “An all-to-all approach to the identification of sequence-specific readers for epigenetic DNA modifications on cytosine”.
